The values below come from PubChem BioAssay.

In the experiment the target is Pantothenate synthetase (Mycobacterium tuberculosis (strain ATCC 25618 / H37Rv)) (UniProt P9WIL5). Description: Coupled enzyme confirmation of inhibitors against recombinant Mtb PanC (AID 375).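 Note: 0% = full reaction with vehicle and 100% = no enzyme background.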 The settings on record: coupled enzyme assay; at 10 µM, hits give high values.

Values without a mark were called inactive. The rule behind the calls is not given here.

Chain of Pantothenate synthetase (Mycobacterium tuberculosis (strain ATCC 25618 / H37Rv)) (P9WIL5 whole entry, looked up): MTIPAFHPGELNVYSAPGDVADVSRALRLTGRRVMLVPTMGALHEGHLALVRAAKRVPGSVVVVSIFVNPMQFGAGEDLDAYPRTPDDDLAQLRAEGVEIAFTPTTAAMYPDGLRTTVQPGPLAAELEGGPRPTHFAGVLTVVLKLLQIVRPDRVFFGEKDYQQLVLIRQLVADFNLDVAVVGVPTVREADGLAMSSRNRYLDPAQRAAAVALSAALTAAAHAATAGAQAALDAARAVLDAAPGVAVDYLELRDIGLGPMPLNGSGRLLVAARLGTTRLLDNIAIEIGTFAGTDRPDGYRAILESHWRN

For orientation: inhibition means the change of the read-out against control, counted positive when it falls. Regarding `Cc1noc(C)c1COC(=O)c1ccccc1Oc1ccccc1`, the inhibition was 0%.

For `COc1ccccc1OCC(O)COC(N)=O` (stereo not drawn), the inhibition was 6%.

`COP(C)(=O)c1c(C)nn(-c2ccccc2)c1C` (stereo not drawn): the inhibition was 0%.

With `Cc1ccc2c(c1)nnn2C1CCN(C(=O)NC23CC4CC(CC(C4)C2)C3)CC1`, the inhibition was 0%.

Take `Cc1ccc(CNC(=O)C2CCN(S(=O)(=O)c3cccs3)CC2)o1`: the inhibition was 0%.

As for `CCC(NC(=O)Nc1cc(OC)c(OC)c(OC)c1)(C(F)(F)F)C(F)(F)F`, the inhibition was 3%.

Consider `CCOC(=O)N1CCN(S(=O)(=O)c2cc(C)c(C)cc2C)CC1`, for which the inhibition was 0%.

Turning to `O=S(=O)(Cc1ccc(Cl)cc1)Nc1ccc2c(c1)OCO2`, the inhibition is 7%.

Consider `Nn1c(SCC(=O)Nc2ccc(Oc3ccccc3)cc2)nnc1C1CC1`, for which the inhibition is 7%.

On to `COc1ccc(S(=O)(=O)Nc2ccccc2OC)cc1C`, for which the inhibition was 2%.

`c1ccc(-c2noc(C3CCCCC3)n2)nc1`: the inhibition is 0%.

In the case of `COc1ccc(-c2nnc(-c3ccc(N)cc3)o2)cc1`, the inhibition was 4%.

On to `CC(O)Cn1cnc2c1c(=O)n(C)c(=O)n2C` (stereo not drawn), for which the inhibition was 2%.

Regarding `CCSc1nc(-c2ccc(OC)cc2)ccc1C#N`, the inhibition is 1%.

Turning to `C=CCOc1ccc(C2/C(=C(\O)c3c(C)[nH]c(C(=O)OC)c3C)C(=O)C(=O)N2CCN(C)C)cc1` (stereo not drawn), the inhibition is 0%.

Regarding `CCN(CC)c1ccc(-c2c(C#N)c(N)nc(OC)c2C#N)cc1`, the inhibition is 0%.

As for `O=C(CCCCn1c(=O)[nH]c2ccsc2c1=O)NCc1cccnc1`, the inhibition is 5%.

With `Cc1csc(NC(=O)CSc2nnc(Cc3cccn3C)n2-c2ccc(F)cc2)n1`, the inhibition was 0%.

`CCOC(=O)c1ccc(NC(=O)CCc2c(C)nc3ncnn3c2C)cc1`: the inhibition was 1%.

Take `COc1ccc2c(c1)C(C)=CC(C)(C)N2C(=O)C(C)N1C(=O)c2ccccc2C1=O` (stereo not drawn): the inhibition is 4%.

For `CC(=O)C1=C(NC(=O)c2ccccc2F)C[C@@H]2[C@H]1C2(C)C`, the inhibition is 0%.

In the case of `COCCNc1nc(C(C)(C)C)nc2c1nnn2Cc1ccccc1Cl`, the inhibition was 0%.

For the compound `Cc1ccc(C(=O)NCc2ccc3c(c2)OCO3)cc1S(=O)(=O)N1CCCCC1`, the inhibition is 0%.

For `Cc1ccc(-c2nnc(-c3cccc(Br)c3)o2)cc1`, the inhibition is 0%.

Consider `CCOC(=O)C1CCN(C(=O)Nc2ccc3snnc3c2)CC1`, for which the inhibition was 6%.

With `CCOc1ccc(CCNC(=O)CCc2nc(-c3ccc(OC)cc3)no2)cc1OCC`, the inhibition was 0%.

Consider `CCCn1c(SCC(=O)Nc2ccccc2C(=O)OC)nc2c1c(=O)n(C)c(=O)n2C`, for which the inhibition was 3%.

For `CC(=Nc1ccc(C)c(C)c1)C1=C(O)CCC1=O`, the inhibition is 3%.

For the compound `COCCCNC(=O)CCCn1c(=O)c2ccccc2n(CC(=O)Nc2c(C)cccc2C)c1=O`, the inhibition was 0%.

Consider `CC(C)NC(=O)c1ccc2c(c1)nnn2C`, for which the inhibition was 0%.

As for `Cc1cc(NC(=O)CSc2nc3c(c(-c4cccnc4)c2C#N)CCC3)no1`, the inhibition was 0%.

As for `COc1ccc(N(C)C(=O)CCS(=O)(=O)c2cccc3nonc23)cc1`, the inhibition was 1%.

Take `O=C(CCNS(=O)(=O)c1ccc(Cl)cc1)NCc1ccccn1`: the inhibition was 0%.

For the compound `CCOc1ccc(Cl)cc1S(=O)(=O)N1CCCC1`, the inhibition is 0%.

`CCCCN(CC)S(=O)(=O)c1ccc2c(c1)CCCN2C(C)=O`: the inhibition was 6%.

For `CCc1ccccc1NC(=O)CCc1nc(-c2ccc(C)cc2)no1`, the inhibition was 0%.

As for `O=C(NCCc1c[nH]c2ccccc12)c1cnc2n(c1=O)CCS2`, the inhibition is 1%.

Regarding `COc1cccc(-n2ccnc2SCC(=O)N2CCc3ccccc32)c1`, the inhibition is 0%.

With `O=c1[nH]c2cccnc2n1Cc1ccco1`, the inhibition is 0%.

`O=C(CSc1nc2ccc(Cl)cc2[nH]1)NCc1ccco1`: the inhibition was 0%.

`CC(C)NC(=O)Nc1cccs1`: the inhibition was 9%.

In the case of `Cn1c(=O)oc2cc(S(=O)(=O)N3CCCC(C(=O)NCC4COc5ccccc5O4)C3)ccc21` (stereo not drawn), the inhibition was 0%.

Turning to `Cc1ccccc1NC(=O)c1c(F)c(F)c(F)c(F)c1F`, the inhibition is 0%.

On to `COc1ccc(CC(=O)N2CCOCC2)cc1OC`, for which the inhibition is 2%.

As to `COc1cccc(-c2nnc3sc(C4CCCCC4)nn23)c1`, the inhibition is 4%.

On to `CC1CCCCC1NC(=O)COc1ccc(-n2cnnn2)cc1` (stereo not drawn), for which the inhibition is 0%.

For `CCCc1cc(N2CCCC2)n2nc(C)c(-c3ccccc3)c2n1`, the inhibition was 0%.

For `CCOC(=O)N1CCN(Cc2nc3c(c(=O)n(C)c(=O)n3C)n2Cc2ccccc2)CC1`, the inhibition is 0%.
